Screening results from PubChem.
D2 antagonist: antagonists of human D2 dopamine receptor | P14416 | HEK293 TREx D2 cells, calcium flux, dopamine EC80 | inhibition, % at 10 µM | 2% of 340,000 active; in the data active means inhibition above about 30%; inactive means below that, where a call was filed; further: 0% is about no effect
Target sequence (P14416 whole entry, looked up): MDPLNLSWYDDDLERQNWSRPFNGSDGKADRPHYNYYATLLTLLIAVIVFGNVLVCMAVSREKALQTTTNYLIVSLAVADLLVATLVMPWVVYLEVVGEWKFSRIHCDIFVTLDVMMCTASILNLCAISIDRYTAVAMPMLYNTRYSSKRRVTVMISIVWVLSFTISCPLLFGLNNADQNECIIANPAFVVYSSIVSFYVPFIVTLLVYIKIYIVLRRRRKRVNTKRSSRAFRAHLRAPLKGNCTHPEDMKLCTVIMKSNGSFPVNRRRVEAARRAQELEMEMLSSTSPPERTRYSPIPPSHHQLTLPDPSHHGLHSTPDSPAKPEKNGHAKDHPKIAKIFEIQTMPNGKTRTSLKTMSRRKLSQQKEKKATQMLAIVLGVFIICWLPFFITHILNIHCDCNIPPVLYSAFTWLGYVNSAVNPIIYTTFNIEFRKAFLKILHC
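Overnight-induced (tetracycline, 30 C) HEK293 T-REx cells carrying force-coupled D2 receive a no-wash calcium dye, then compound, then EC80 dopamine at 180 s; signals are read kinetically throughout.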
D2 PAM-1: human D2 receptor positive allosteric modulation. 0.23% of 360,000 active. P14416. DiscoveRx D2 beta-arrestin cells, luminescence, 90 min; 100% = 57 uM dopamine signal. potentiation, % (no concentration beside the values); in the data active means potentiation above about 50%; inconclusive means mostly about 30% to 49%
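PathHunter beta-arrestin assay in DiscoveRx D2 cells. Compounds were added with an EC20 of dopamine (50 nM final) for 90 min at 37 deg C. Luminescence was read 1 h after detection reagent, with 57 uM dopamine as the EC100 control.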
D2 ag-1: activates the human D2 dopamine receptor | activation, % at 2 µM | P14416 | 0.53% of 340,000 active | AID 485358 | HEK293 T-REx D2 cells, calcium flux agonist mode;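 active means activation over 3 SD above normal in the single-dose calcium agonist read, cut at about 30% in these data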; further: 0% is about no effect
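HEK293 Trex D2 cells, tetracycline-induced, o/n 30 C 5% CO2; no-wash Ca dye, RT 30–90 min; 10-cycle baseline, 23 nl cpd added, kinetic Ca read 180 s; agonist hits = positive Ca response.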
D2 ag-2: activates the human D2 dopamine receptor; P14416; DiscoveRx PathHunter D2 beta-arrestin, luminescence, 90 min; 100% = 57 uM dopamine signal; activation, % (no concentration beside the values); 0.084% of 360,000 active; AID 624465; in the data active means activation above about 40%; inconclusive means between about 15% and that limit
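Agonist mode: compounds alone added to overnight-plated D2 PathHunter cells for 90 min at 37 C, with 57 uM final dopamine (EC100) defining full response. Beta-arrestin recruitment detected by chemiluminescent reagent, read after 1 h at ambient temperature.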
D2 PAM-2: positively modulates the human D2 dopamine receptor allosterically; 0.34% of 340,000 active; AID 485347; HEK293 T-REx D2, calcium flux, EC20 dopamine potentiation; P14416; potentiation, % at 10 µM;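 active means potentiation over 3 SD above the plate norm, cut at about 30% in these data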; further: 0% is about no effect
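Using a no-wash calcium dye in inducible, force-coupled HEK293 Trex cells expressing D2, we tracked fluorescence each second for 180 s after compound, then for 180 s after EC20 dopamine to detect augmented signalling.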
* hit, by the source's call. This is a sample that favours compounds with a hit; in the whole collection about 2.4% have one here.

For COc1cc2ccccc2cc1C(=O)OCC(=O)c1c(N)n(C)c(=O)n(C)c1=O the results were D2 antagonist 52.1*, D2 PAM-1 -21.1, D2 ag-1 0.4, D2 ag-2 -1.3 and D2 PAM-2 1.1.
N/C(=N\OC(=O)c1ccc(Cl)c(Cl)c1)c1ccccn1 was read as D2 antagonist -0.7, D2 PAM-1 82.3*, D2 ag-1 0.0, D2 ag-2 10.6 and D2 PAM-2 -4.0.
COc1ccc(CN2CCN(c3ccccc3OC)CC2)cc1OC was read as D2 antagonist 66.0*, D2 PAM-1 -2.6, D2 ag-1 0.7, D2 ag-2 -4.5 and D2 PAM-2 -33.2.
CC(=O)NCCn1c(SCc2ccc(C)cc2)nc2ccccc2c1=O was read as D2 antagonist -3.9, D2 PAM-1 6.8, D2 ag-1 -0.2, D2 ag-2 -1.7 and D2 PAM-2 -1.5.
For CC(CCc1ccccc1)NC(=O)COC(=O)c1ccc(S(C)(=O)=O)c([N+](=O)[O-])c1 (stereo unspecified) the results were D2 antagonist 1.9, D2 PAM-1 -5.7, D2 ag-1 0.0, D2 ag-2 -1.8 and D2 PAM-2 -1.8.
Screening Nc1ccc(C(=O)OCc2nc3ccccc3s2)cc1 returned D2 PAM-1 -3.4 and D2 ag-2 -2.3.
For Cc1cccc(NC(=O)CN2C(=O)c3cccc4cccc2c34)c1C the results were D2 ag-1 0.0 and D2 PAM-2 5.8.
For COC1CC(N)C2OC(c3ccccc3)OCC2O1 (stereo unspecified) the results were D2 PAM-1 -11.2 and D2 ag-2 -4.3.
Screening NC(=O)CC(NC(=O)c1ccccc1)c1ccc(NCC2CC2)c([N+](=O)[O-])c1 (stereo unspecified) returned D2 antagonist 6.8, D2 PAM-1 -9.2, D2 ag-1 0.2, D2 ag-2 -6.1 and D2 PAM-2 -0.6.
CC1=C(c2ccc(C)c(C)c2)S(=O)(=O)N=C1N1CCC(C(=O)N2CCCCC2)CC1 was read as D2 ag-1 -0.9 and D2 PAM-2 -3.4.
For COc1ccccc1N1CCN(CC(O)COCc2cccs2)CC1 (stereo unspecified) the results were D2 antagonist 80.7*, D2 PAM-1 -10.3, D2 ag-1 1.8, D2 ag-2 -1.3 and D2 PAM-2 -32.9.
`COc1ccc(NC(=O)CCCn2c(=O)c3cccn3c3ccccc32)c(OC)c1` gave D2 ag-1 0.1 and D2 PAM-2 0.0.
`CCN(c1ccccc1)S(=O)(=O)c1cccc(C(=O)N(C)CC(=O)Nc2ccc(F)c(F)c2F)c1` gave D2 PAM-1 -0.8 and D2 ag-2 -1.9.
`CCOC(=O)c1cccc(NC(=O)CCS(=O)(=O)c2ccc3c(c2)CCN3C(=O)CC)c1` gave D2 ag-1 5.3 and D2 PAM-2 -2.2.
Screening O=C(NCc1cccnc1)c1ccc(COc2ccccc2Cl)cc1 returned D2 antagonist 3.9, D2 PAM-1 -12.9, D2 ag-1 -1.1, D2 ag-2 1.1 and D2 PAM-2 -5.3.
For CCOC(=O)C(NC(=O)c1ccccc1Cl)(Nc1ccc(C)c(C)c1)C(F)(F)F (stereo unspecified) the results were D2 antagonist -1.3, D2 PAM-1 -8.8, D2 ag-1 -0.7, D2 ag-2 2.5 and D2 PAM-2 12.6.
CC(C)OCCc1cccc[n+]1[O-] was read as D2 PAM-1 -4.3 and D2 ag-2 -6.6.
For O=C(CN1CCc2ccccc2C1)Nc1ccc(F)cc1 the results were D2 antagonist -5.7, D2 PAM-1 -2.6, D2 ag-1 0.2, D2 ag-2 1.4 and D2 PAM-2 7.3.
`COc1cc(C(=O)NCCC(=O)NC(C)CCc2ccccc2)cc(OC)c1OC` (stereo unspecified) gave D2 antagonist -7.7, D2 PAM-1 -2.1, D2 ag-1 -0.2, D2 ag-2 -3.7 and D2 PAM-2 33.2*.
Screening CCN(CC)CCOC(=O)c1ccc(NC(=O)CSc2nnc(-c3cccs3)n2CC)cc1 returned D2 PAM-1 74.3* and D2 ag-2 12.5.
`COc1cc(NC(=O)c2ccccc2OCc2ccccc2)cc(OC)c1OC` gave D2 antagonist -3.6, D2 PAM-1 55.6*, D2 ag-1 -1.0, D2 ag-2 -0.5 and D2 PAM-2 -7.2.
`Cc1c(Cl)cccc1N1C(=O)CC(N(O)c2ccccc2)C1=O` (stereo unspecified) gave D2 antagonist -0.3, D2 PAM-1 55.0*, D2 ag-1 1.5, D2 ag-2 5.8 and D2 PAM-2 7.4.
CCN(CC)CCCNC(=S)N1CCN(c2nc3ccccc3n2CC)CC1 was read as D2 antagonist 47.7*, D2 PAM-1 -20.5, D2 ag-1 1.8, D2 ag-2 5.8 and D2 PAM-2 -16.7.
Screening Nc1cc(N)nc(SCCc2ccccc2)n1 returned D2 antagonist 47.1*, D2 PAM-1 1.0, D2 ag-1 1.3, D2 ag-2 1.9 and D2 PAM-2 -1.3.
For O=C(COC(=O)Cc1n[nH]c(=O)c2ccccc12)Nc1c(Br)cc([N+](=O)[O-])cc1Br the results were D2 PAM-1 6.0 and D2 ag-2 8.0.
`CCOC(=O)N1CCN(C(=O)c2ccc(Cn3c(=S)[nH]c4cc5c(cc4c3=O)OCO5)cc2)CC1` gave D2 antagonist 31.2*, D2 PAM-1 14.7, D2 ag-1 0.3, D2 ag-2 -1.4 and D2 PAM-2 4.6.
OC(CNCC1COc2ccccc2O1)COCc1cccs1 (stereo unspecified) was read as D2 antagonist 30.8*, D2 PAM-1 -14.0, D2 ag-1 0.2, D2 ag-2 -3.0 and D2 PAM-2 -34.6.
Screening O=C(NC(NC(=S)Nc1cccc(Cl)c1)C(Cl)(Cl)Cl)OCc1ccccc1 (stereo unspecified) returned D2 antagonist 77.9*, D2 PAM-1 -26.0, D2 ag-1 1.8, D2 ag-2 1.4 and D2 PAM-2 4.6.
Screening CCOC(=O)Cc1c(C)nc2c(-c3ccccc3)c(C)[nH]n2c1=O returned D2 antagonist -9.8, D2 PAM-1 -18.1, D2 ag-1 -0.1, D2 ag-2 2.3 and D2 PAM-2 34.0*.
Screening Cc1ccc(S(=O)(=O)NCCc2cn3ccsc3n2)c(C)c1 returned D2 ag-1 0.9 and D2 PAM-2 6.5.
For COc1ccc(Nc2ncc3c(n2)CC(c2ccc(C)cc2)CC3=O)cc1 (stereo unspecified) the results were D2 antagonist 36.4*, D2 PAM-1 0.8, D2 ag-1 -0.4, D2 ag-2 0.9 and D2 PAM-2 20.7.
Screening COc1nc2ccccc2nc1N1CCN(Cc2ccc3c(c2)OCO3)CC1 returned D2 antagonist 51.0*, D2 PAM-1 -34.4, D2 ag-1 -1.2, D2 ag-2 -3.0 and D2 PAM-2 -26.6.
For COc1ccc(/C=C/c2nnc(NC(C)=O)s2)cc1 the results were D2 antagonist 2.6, D2 PAM-1 -6.4, D2 ag-1 1.7, D2 ag-2 -2.8 and D2 PAM-2 8.3.
CC(C)Cn1c(N)c(C(=O)CSc2ccc3c(c2)OCCO3)c(=O)n(C)c1=O was read as D2 antagonist -8.2, D2 PAM-1 -4.9, D2 ag-1 -0.5, D2 ag-2 3.4 and D2 PAM-2 32.9*.
